# Laboratory results: PMC5540273 (PLoS ONE, 2017)
# System: RIPK2
# Conditions: concentration: 1 μM, replicates: in singlicate; n = 1
# 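Note: KINOMEscan kinase panel screen.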
row,Compound,%Inh [%]
1,COc1cccc(C2=C(Nc3ccc(Cl)c(C(=O)O)c3)C(=O)NC2=O)c1 [SB-390769],21
2,COc1cccc(NC(=O)NC2CCN(c3ccnc(Nc4cc(OC)c(OC)c(OC)c4)n3)C2)c1 (stereo not drawn) [GSK1379763],29
3,Cn1cc(-c2ccc3c(c2)CCN3C(=O)Cc2cccc(F)c2)c2c(N)ncnc21 [GSK2603358],34
4,CC(=O)N1CCN(c2ccc(Nc3nccc(-c4sc(C(C)C)nc4-c4cccc(NS(=O)(=O)c5cccc(Cl)c5)c4)n3)cn2)CC1 [GSK1660437],93.2
5,CN(C)Cc1ccc(-c2ccc3c(Nc4ccc(Oc5ccccn5)cc4)ccnc3c2)o1 [GW567148],95.3

# System: RIPK4
# Conditions: concentration: 1 μM, replicates: in singlicate; n = 1
row,Compound,%Inh [%]
1,COCCOCCOc1cc2ncc3c4ccc(C#N)cc4[nH]c3c2cc1OC,17
2,CCn1c(-c2nonc2N)nc2c(C#CC(C)(C)O)ncc(OCCCCN)c21.O=C(O)C(F)(F)F.O=C(O)C(F)(F)F [GSK507274],0
3,Cn1cc(-c2[nH]c3cc(NC(=O)[C@H](N)C4CCCCC4)cc4c3c2C=NNC4=O)cn1,87
4,COc1cc(Nc2ncc3c(C)nc(-c4cc5ccccc5[nH]4)n3n2)cc(OC)c1OC [GW869516],0
5,COc1ccc(Nc2nccc(NCCNC(=O)c3cc4ccccc4s3)n2)cc1 [GSK1379896],0
6,Cl.Cl.NCC(C(=O)Nc1cc(Br)c(-c2ccnc3[nH]ccc23)s1)c1ccccc1 (stereo not drawn) [GSK1269851],27
7,Cc1ccc(C)c(NC(=O)NC2CCN(c3ccnc(Nc4ccc(F)cc4)n3)C2)c1 (stereo not drawn) [GSK1379720],6
